# Out of some 310,000 compounds screened, about 14,000 (4.5%) showed an effect of 50% or more. Effects have a minus sign here. Only a selection was taken, and strong results are over-represented in it overall.
# Target: human ether-à-go-go-related gene (hERG) potassium channel (human, UniProt Q12809)
# Assay: primary screen, population patch clamp on CHO cells stably expressing hERG; higher = less effect of the substance
# 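Also: peak tail current of the secondary pulse compared with the same well before compound.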
# Chain of human ether-à-go-go-related gene (hERG) potassium channel (Q12809 whole entry, looked up): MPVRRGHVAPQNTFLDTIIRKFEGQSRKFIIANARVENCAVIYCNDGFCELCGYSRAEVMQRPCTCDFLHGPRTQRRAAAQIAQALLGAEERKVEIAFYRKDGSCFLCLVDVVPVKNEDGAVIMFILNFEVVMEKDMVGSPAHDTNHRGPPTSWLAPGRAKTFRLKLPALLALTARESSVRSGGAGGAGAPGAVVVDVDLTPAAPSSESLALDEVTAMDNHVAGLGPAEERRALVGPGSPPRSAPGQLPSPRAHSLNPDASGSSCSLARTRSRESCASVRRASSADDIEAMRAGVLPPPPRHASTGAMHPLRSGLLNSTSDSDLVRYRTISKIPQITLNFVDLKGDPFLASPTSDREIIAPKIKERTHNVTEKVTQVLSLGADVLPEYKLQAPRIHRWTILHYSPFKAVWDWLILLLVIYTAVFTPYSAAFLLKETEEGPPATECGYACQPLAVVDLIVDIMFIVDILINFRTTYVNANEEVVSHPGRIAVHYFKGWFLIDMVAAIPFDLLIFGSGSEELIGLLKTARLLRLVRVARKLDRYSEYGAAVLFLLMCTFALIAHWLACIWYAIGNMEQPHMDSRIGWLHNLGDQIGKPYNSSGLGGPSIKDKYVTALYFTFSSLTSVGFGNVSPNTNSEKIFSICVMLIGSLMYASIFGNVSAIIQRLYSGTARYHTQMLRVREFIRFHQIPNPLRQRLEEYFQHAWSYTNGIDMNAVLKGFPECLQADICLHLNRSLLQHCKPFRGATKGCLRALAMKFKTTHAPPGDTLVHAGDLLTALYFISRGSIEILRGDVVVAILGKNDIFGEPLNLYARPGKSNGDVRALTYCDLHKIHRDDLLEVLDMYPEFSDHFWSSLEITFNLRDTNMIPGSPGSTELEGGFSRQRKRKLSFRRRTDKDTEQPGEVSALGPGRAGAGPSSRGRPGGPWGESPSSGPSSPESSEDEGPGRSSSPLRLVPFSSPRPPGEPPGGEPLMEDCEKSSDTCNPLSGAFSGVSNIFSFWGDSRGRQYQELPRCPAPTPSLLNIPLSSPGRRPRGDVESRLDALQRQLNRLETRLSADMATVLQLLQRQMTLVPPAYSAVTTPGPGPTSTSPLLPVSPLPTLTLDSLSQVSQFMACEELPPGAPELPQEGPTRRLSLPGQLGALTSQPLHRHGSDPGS
row,Compound,"hERG current change (%, negative = inhibition) at 10uM [%]"
1,CCOC(=O)NC(N(O)c1cccc(Cl)c1)C(Cl)(Cl)Cl (stereo not drawn),-74.2
2,CC(C)c1ccc(S(=O)(=O)N2CCN(C(C)C(=O)NC3CCCC3)CC2)cc1 (stereo not drawn),-75.5
3,Cc1ccc(NC(=O)c2ccco2)cc1NC(=O)CSc1nnc(-c2cccs2)n1C,-38
4,COc1cc(CN2CCC(N3CCC(C(=O)N4CCCC4)CC3)CC2)cc2c1OCO2,-17.6
5,CCCCn1c(SCc2nc(N)nc(Nc3ccccc3C)n2)nc2ccccc2c1=O,-1.63
6,CCCC(=O)Nc1ccc2nc(SCC(=O)N3CCCC3)sc2c1,2.52
7,CCOc1cc(/C=C\[N+](=O)[O-])ccc1OCC(=O)N1CCOCC1,-50.5
8,Cc1c(OC(C)C(=O)NCC(O)c2ccccc2)ccc2c3c(c(=O)oc12)CCC3 (stereo not drawn),-13.3
9,COc1ccccc1N1CCN(Cc2ccco2)CC1.O=C(O)C(=O)O,-26.4
10,COc1cc2c(cc1OC)C(COc1ccc(F)cc1)N(C(C)=O)CC2 (stereo not drawn),-11.9
11,CSc1ccc(CN2CCCCCC2)cc1,-35
12,CN(C)CCCOc1ccc(Cl)cc1Br.O=C(O)C(=O)O,-69.3
13,COc1ccccc1C(=O)NC(=O)COc1cc(Cl)ccc1Cl,0.882
14,N#Cc1cc2c(nc1SCc1cccc(Cl)c1)CCCCC2,8.72
15,O=C(O)CC1(CC(=O)NCc2cc(F)cc3c2OCOC3)CCCCC1,6.25
16,N=c1c2c3c(sc2ncn1CCCO)CCCC3,-19.5
17,CN1CCN(c2nc(NCCOC34CC5CC(CC(C5)C3)C4)nc(OCC(F)(F)F)n2)CC1,-60.8
18,CC1CC(C)CN(C(=O)COC(=O)c2cc([N+](=O)[O-])ccc2N2CCOCC2)C1 (stereo not drawn),-54.7
19,COc1ccc(CNCC(O)(c2ccc(F)cc2)c2ccc(F)cc2)cc1,-67.3
20,O=C(c1ccc(F)cc1)N1CCC(C(=O)N2CCN(S(=O)(=O)c3ccccc3Br)CC2)CC1,-32.6
21,CSCCC(NC(=O)COc1ccccc1)C(=O)N1CCN(C(C)=O)CC1 (stereo not drawn),-5.67
22,CCN1CCCC1CNC(=O)CSc1cc(=O)n(C)c2cc(Cl)ccc12 (stereo not drawn),-32.7

row,Compound,"hERG current change (%, negative = inhibition) at 10uM [%]"
1,CCOC(=O)C1(CCCc2ccccc2)CCN(C(=O)C(C)n2cncn2)CC1 (stereo not drawn),-29
2,CCOCCN1CCN(C2c3ccccc3CSc3ccccc32)CC1.O=C(O)C(=O)O (stereo not drawn),-30.3
3,CN1CCN(CCNC(=O)Nc2ccccc2C(F)(F)F)CC1,3.26
4,CCOC(=O)C1(Cc2ccc(Cl)cc2)CCN(Cc2ccon2)CC1,-49.5
5,CCOC(=O)c1cc2c(=O)n3ccccc3nc2n(CCCOC)c1=NC(=O)c1cccnc1,-68
6,COc1ccc(CNC(=O)C2(CC3CC(c4ccccc4)=NO3)CCN(C(=O)CCCCCBr)CC2)cc1 (stereo not drawn),-76.9
7,CCCN(CCC)Cc1cc(=O)oc2cc3c(cc12)CCC3,-9.37
8,CC(C)C(=O)Nc1ccc(Cc2ccc(NC(=O)C(C)C)c(O)c2)cc1O,-23
9,CCOC(=O)N1CCN(CC(O)c2ccc3cc[nH]c3c2)CC1 (stereo not drawn),-30.4
10,COc1cc(OC)cc(C(=O)Nc2cccc(NC(C)=O)c2)c1,-1.56
11,COc1ccccc1N(C)S(=O)(=O)c1ccc(C(=O)Nc2ccncc2)cc1,-28.6
12,COc1ccc(-c2nc(CN3CCN(c4cc(C)nc(C)c4)CC3)c(C)o2)c2ccccc12,-73.6
13,Cc1cc(C)cc(NC(=O)CSc2nc3[nH]ncc3c(=O)[nH]2)c1,11.8
14,CN(C)CCN(C(=O)c1ccc(C(=O)c2ccccc2)cc1)c1nc2cc3c(cc2s1)OCCO3.Cl,-12.4
15,Cc1cccc(-n2ncc3c(NCc4ccccc4)ncnc32)c1,12
16,Cc1ccc(Cl)cc1S(=O)(=O)N1CCC(C(=O)NC2CCN(Cc3ccccc3)CC2)CC1,-71.5
17,CC12CCC(C(=O)Nc3nc4ccccc4s3)(OC1=O)C2(C)C (stereo not drawn),2.26
18,CCCc1cc(=O)oc2c(C)c(OCC(=O)N3C[C@H]4C[C@@H](C3)c3cccc(=O)n3C4)ccc12,-23.9
19,O=C(CSc1nc(=O)n(CCCN2CCOCC2)c2c1CCCC2)Nc1ccc(F)cc1,-43.7
20,COc1ccc2[nH]c(=O)c(-c3nnn(-c4ccccc4)n3)cc2c1,-1.01
21,N=c1c2c3c(sc2ncn1CCN1CCOCC1)CCCC3,-16.9
22,O=C(CSc1nnc(-c2ccc(S(=O)(=O)N3CCOCC3)cc2)o1)c1ccccc1F,1.84

row,Compound,"hERG current change (%, negative = inhibition) at 10uM [%]"
1,OC1CCN(Cc2ccc(OCc3ccccc3)cc2)CC1,-5.07
2,CCn1nnc(NC(=O)Cc2ccc(Cl)cc2)n1,3.52
3,Cc1ccc(-n2c(Cc3noc4ccccc34)n[nH]c2=S)cc1,8.59
4,CCOC(=O)C1CCN(C(=O)c2cc3c(C)cc(C)cc3[nH]2)CC1,-15.2
5,Cc1ccc(C)c(N2CCN(CC(=O)Nc3ccc4[nH]c(=O)[nH]c4c3)CC2)c1,-3.56
6,N=C1/C(=C/c2coc3ccccc3c2=O)C(=O)N=C2SC(c3ccco3)=NN12,12.8
7,Cl.O=C(CCN1CCOCC1)c1ccc(Br)cc1,25.2
8,CCN(CC(=O)Nc1ccc(NC(C)=O)cc1)C(=O)CCCSc1nc2ccccc2[nH]1,-0.716
9,CCN1CCN(CCc2nc3cc([N+](=O)[O-])ccc3n2C)CC1,-16.9
10,CCOC(=O)C1(Cc2ccccc2)CCN(Cc2ccc3c(c2)OCCO3)CC1,-33.1
11,Cc1cc2[nH]c3c(c[n+](C)c4ccccc34)c2cc1C.[I-],-77.8
12,COc1ccc2c(c1OC)C(=O)OC2c1c(O)n(Cc2ccc(F)cc2)c(=O)[nH]c1=O (stereo not drawn),3.09
13,CCOc1ccc(Nc2ccnc3cc(Cl)ccc23)cc1,-7.97
14,Nc1ncc([N+](=O)[O-])c(Oc2ccccc2F)n1,24.7
15,CCOc1ccc(OCC(=O)N2CCC3(CC2)CC(=O)c2ccccc2O3)cc1,-94.6
16,Cc1ccc(NC(=O)Nc2ccc([N+](=O)[O-])cc2)nc1,9.85
17,CC(C)(C)n1nc2c(c1NC(=O)c1ccc(F)c(F)c1)CS(=O)(=O)C2,3.79
18,O=C(Nc1cccc(-n2cnnn2)c1)c1ccco1,-0.205
19,CC(C)(C)OC(=O)N/N=C/c1cn(-c2ccccc2)nc1-c1cccnc1,-49.3
20,CSc1ncc(OCc2ccccc2)c(=O)[nH]1,8.39
21,Cc1csc(C(C#N)C(=O)c2ccncc2)n1 (stereo not drawn),19.2
22,CC1CCCC(C)N1CCCNC(=O)c1ccc2nc(N3CCCCC3)sc2c1 (stereo not drawn),-38

row,Compound,"hERG current change (%, negative = inhibition) at 10uM [%]"
1,CCC(/C=C1\Sc2ccc(OC)cc2N1CCO)=C\c1sc2ccc(OC)cc2[n+]1CCO.[Cl-],-72.9
2,COc1ccccc1N1CCN(CC(O)COc2ccc3c(c2)CCC3)CC1.Cl (stereo not drawn),-74.2
3,O=S1(=O)CCN(Cc2ccc(Cl)c(Cl)c2)CC1,6.46
4,O=C(CN1CCN(c2ccccc2F)CC1)Nc1ccccc1F,-1.86
5,COc1cc2c(cc1OC)CN(Cc1cc(=O)oc3cc(C)c(Cl)cc13)CC2,-14.3
6,COc1cc(C2(c3ccc(O)c(OC)c3)C(=O)N(C)c3ccc(C)cc32)ccc1O,-19
7,COc1ccc(CNC(=O)C(=O)NC2CCC(C)CC2)cc1 (stereo not drawn),19.4
8,COc1ccccc1N1CCN(C2CCCN(C(=O)c3oc(C)cc3C)C2)CC1 (stereo not drawn),-47.9
9,COc1ccc(/C=C(\NC(=O)c2ccccc2)C(=O)NCCN2CCOCC2)cc1OC,23
10,CCOC(=O)Cc1cc(=O)n2[nH]cc(-c3cccc(Br)c3)c2n1,35.6
11,CCC1Nc2ncnc(N3CCN(c4ccccc4)CC3)c2N(Cc2ccc(Cl)cc2)C1=O.O=C(O)C(F)(F)F (stereo not drawn),-17.4
12,CCN(CC)CCCN1C(=O)C(=O)/C(=C(/O)c2ccc3c(c2)OCCO3)C1c1ccco1 (stereo not drawn),-6.06
13,COc1ccc(N(CC(=O)NCc2ccc(F)cc2)S(=O)(=O)c2c(C)n[nH]c2C)cc1,-26.5
14,COc1ccc(-n2ncc3c2CC(C)(C)CC3NC(=O)CCc2c(C)noc2C)cc1 (stereo not drawn),-21.7
15,Cc1ccc(S(=O)(=O)/C(C#N)=C/c2c(N3CC(C)OC(C)C3)nc3c(C)cccn3c2=O)cc1 (stereo not drawn),-28.1
16,CCOc1ccc(C(=O)NCC(=O)N2CCc3ccccc3C2)cc1OCC,4.5
17,COc1ccc(C(=O)NC(C)c2ccc(-n3ccnc3)cc2)c(OC)c1OC (stereo not drawn),-53.1
18,O=C(N/N=C/c1cccc([N+](=O)[O-])c1O)C(O)(c1ccccc1)c1ccccc1,8.16
19,CCOc1ccc(CCNC(=O)COC(=O)C2CCN(c3ccc(C(F)(F)F)cn3)CC2)cc1OCC,-10.9
20,COc1ccc(CC(=O)Nc2c(C(=O)N3CCN(c4ncccn4)CC3)oc3ccccc23)cc1OC,-46.8
21,COc1cc(OC)cc(C(=O)NNC(=S)Nc2ccccc2OC)c1,10.8

# Source: paper PMC4336329 (PLoS ONE, 2015)
